The source made the active and inactive calls.

Assay [1] concerns Human papillomavirus type 1a protein E7 (residues 44-93). Description: small molecules binding HPV E7 44-93 – biochemical, small-molecule microarray, residues 44-93, 635 nm fluorescence, primary screen (AID 1108).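 Note: E7 fragment applied at 1 µg/mL in TBST for 1 h at 4 C; score combines spot fluorescence with its signal to noise ratio.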 To be noted: fluorescence 635 nm, higher = more signal.
A short description of assay [2]: hepatitis C replication reporter changes, two-sided – Huh7 cells, luciferase reporter, HCV replication inhibitor project, primary screen (AID 1109).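 Note: huh7 hepatoma cells harbouring a luciferase neomycin HCV replicon reporter; luciferase luminescence as measure of HCV replicon replication; test concentration not given here.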 To be noted: Huh7 HCV replicon luciferase reporter, 48 h; higher = more signal. Background: Reporter assays use an easily measured gene product as a stand-in for the process of interest.
For assay [3], the target named is Left-right determination factor 2 (Homo sapiens) (UniProt O00292). The assay can be described thus: small molecules binding LEFTY2 protein – biochemical, small-molecule microarray, 635 nm fluorescence scan, primary screen (AID 1110). To be noted: higher = more signal.
In assay [4] the target is Calmodulin-1 (Homo sapiens) (UniProt P0DP23). The assay can be described thus: small molecules binding calmodulin-1 with EGTA – biochemical, small-molecule microarray, Cy5-labelled CALM1, profiling panel (AID 1111).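 Note: labelled calmodulin applied in Tris saline Tween buffer holding calcium plus EGTA and DTT.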 To be noted: Cy5-CALM1 binding fluorescence, higher = more signal.
The target is the same in assay [5]. Description: small molecules binding Ca-loaded calmodulin-1 – biochemical, small-molecule microarray, Cy5-labelled CALM1, plus calcium, artefact control for SMM control-protein annotation, profiling panel (AID 1112).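 Note: score merges spot fluorescence with signal to noise from triplicate slides.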 Particulars: Cy5-CALM1 binding fluorescence, higher = more signal.
Assay [6] in a line: probe aWnt5a binding to arrayed compounds – biochemical, biotinylated probe, 635/667 nm fluorescence, primary screen (AID 1113).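 Note: score merges 667 nm fluorescence intensity with signal-to-noise per printed feature.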 To be noted: small-molecule microarray, higher = more signal.
Assay [7] can be described thus: probe aShh binding to arrayed compounds – biochemical, biotinylated probe, 635/667 nm fluorescence, primary screen (AID 1114).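 Note: probe is biotin-labelled aShh protein from a stem cell growth factor screen; measures binding of labelled protein to compounds printed on the slide; score merges feature fluorescence at 667 nm with signal-to-noise.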 To be noted: small-molecule microarray, higher = more signal.
A short description of assay [8]: probe aNog binding to arrayed compounds – biochemical, biotinylated probe, 635/667 nm fluorescence, primary screen (AID 1115).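 Note: probe is biotinylated aNog protein used at 0.15 µg/mL for 1 h at 4 C; z-score combines 667 nm fluorescence of each spot with its signal to noise.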 To be noted: small-molecule microarray, higher = more signal.
Assay [9] concerns the target Torsin-1A-interacting protein 1 (Homo sapiens) (UniProt Q5JTV8). The assay can be described thus: compound microarray binding of lysate hLAP1 – cell lysate, small-molecule microarray, COS7 lysate, 635/667 nm fluorescence, primary screen (AID 1116). Particulars: 635 nm fluorescence, higher = more signal.
The target in assay [10] is Alpha-bungarotoxin (Bungarus multicinctus) (UniProt P60615). The assay can be described thus: compounds binding labelled alpha-BTX control protein – biochemical, small-molecule microarray, Alexa647 label, 635/667 nm fluorescence, artefact control for SMM control protein annotation, profiling panel (AID 1117). To be noted: alpha-BTX-A647 binding fluorescence, higher = more signal.

A further assay concerns the target Albumin (Bos taurus) (UniProt P02769). The assay can be described thus: compounds binding labelled BSA control protein – biochemical, small-molecule microarray, Alexa647 label, 635/667 nm fluorescence, artefact control for SMM control protein annotation, profiling panel (AID 1118).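 Note: score merges 667 nm emission intensity and signal-to-noise per printed compound spot.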 To be noted: BSA-A647 binding, fluorescence 635 nm, higher = more signal.
The nature of assay [11]: probe aXIP binding to arrayed compounds – biochemical, NeuroSMM set, 635/667 nm fluorescence, primary screen (AID 1119).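 Note: probe is the protein aXip251-270 applied at 1 µg/mL to compound-printed slides; binding of probe to printed compounds measured as 667 nm fluorescence plus signal to noise.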 Particulars: small-molecule microarray, higher = more signal, called active from +8 up or from −8 down.
Assay [12] in a line: probe aNOTCH3 binding on compound microarray – biochemical, small-molecule microarray, 635/667 nm fluorescence, primary screen (AID 1120).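 Note: probe is a biotin-tagged antibody raised against NOTCH3 rather than NOTCH3 protein; score merges spot fluorescence near 667 nm with spot signal to noise.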 Particulars: higher = more signal.
Assay [13] in a line: probe aNOTCH2 binding on compound microarray – biochemical, small-molecule microarray, 635/667 nm fluorescence, primary screen (AID 1121).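 Note: score merges feature fluorescence read at 667 nm with its signal to noise.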 To be noted: higher = more signal.
The target in assay [14] is Carbonic anhydrase 2 (Homo sapiens) (UniProt P00918). The assay can be described thus: compounds binding carbonic anhydrase 2 – biochemical, small-molecule microarray, Alexa647-labelled CAII, profiling panel (AID 1122). Particulars: CAII-A647 binding fluorescence, higher = more signal.
Assay [15] in a line: COS7 lysate on small-molecule microarray, probe aHis, 635 nm (AID 1123).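 Note: z-score combines 667nm fluorescence intensity with signal-to-noise per printed compound spot.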 To be noted: COS7 cell lysate, fluorescence, higher = more signal.
Assay [16] is described as follows: probe aLAP1 signal on lysate-treated microarray – cell lysate, small-molecule microarray, COS7 lysate, primary screen (AID 1124).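 Note: lysate comes from COS7 cells expressing LAP1 and is applied at 0.3 µg/mL; score merges spot fluorescence near 667 nm with signal-to-noise over triplicate slides.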 To be noted: probe aLAP1, fluorescence, higher = more signal.
The subject of a further assay is Sam68 (KHDRBS1). Description: compounds binding KHDRBS1 protein – biochemical, small-molecule microarray, 635 nm fluorescence, primary screen (AID 1125).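 Note: score merges 667 nm channel intensity with signal to noise over triplicate slides.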 Particulars: higher = more signal.
Assay [17] has as its system Chordin-like protein 2 (CHRDL2). The assay can be described thus: compounds binding chordin-like 2 – biochemical, small-molecule microarray, 635 nm fluorescence, primary screen (AID 1126).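 Note: printed compound slides probed with Chrdl2 protein at 4 µg/mL for 1 h at 4 C; score merges 667 nm emission intensity with signal to noise over three replicate slides.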 To be noted: fluorescence 635 nm, higher = more signal.
In assay [18] the target is Concanavalin-A (Canavalia ensiformis) (UniProt P02866). The assay can be described thus: compounds binding concanavalin A lectin – biochemical, small-molecule microarray, Alexa647 label, 635 nm, artefact control for SMM control protein annotation, primary screen (AID 1127).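 Note: z combines 667 nm emission intensity with signal-to-noise across three replicate slides.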 Particulars: ConA-A647 binding fluorescence, higher = more signal.
Sequence of Concanavalin-A (Canavalia ensiformis) (P02866 whole entry, looked up): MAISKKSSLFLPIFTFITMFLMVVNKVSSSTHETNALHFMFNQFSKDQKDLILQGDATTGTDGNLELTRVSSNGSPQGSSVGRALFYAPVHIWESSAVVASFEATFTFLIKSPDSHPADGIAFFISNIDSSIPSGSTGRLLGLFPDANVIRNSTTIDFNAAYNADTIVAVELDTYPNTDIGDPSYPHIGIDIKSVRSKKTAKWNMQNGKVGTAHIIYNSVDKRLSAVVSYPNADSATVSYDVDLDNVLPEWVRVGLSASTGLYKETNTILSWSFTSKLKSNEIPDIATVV

Sequence of Left-right determination factor 2 (Homo sapiens) (O00292 whole entry, looked up): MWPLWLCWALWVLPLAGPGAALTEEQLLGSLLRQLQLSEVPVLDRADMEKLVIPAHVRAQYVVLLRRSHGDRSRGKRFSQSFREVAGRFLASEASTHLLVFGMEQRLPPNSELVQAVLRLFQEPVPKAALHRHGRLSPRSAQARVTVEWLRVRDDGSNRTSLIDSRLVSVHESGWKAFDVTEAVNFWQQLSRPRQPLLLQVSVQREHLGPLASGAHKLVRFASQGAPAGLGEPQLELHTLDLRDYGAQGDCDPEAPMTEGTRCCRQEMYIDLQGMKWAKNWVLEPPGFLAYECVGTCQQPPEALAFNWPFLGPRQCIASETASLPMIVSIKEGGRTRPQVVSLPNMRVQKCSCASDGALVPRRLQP
Sequence of Alpha-bungarotoxin (Bungarus multicinctus) (P60615 whole entry, looked up): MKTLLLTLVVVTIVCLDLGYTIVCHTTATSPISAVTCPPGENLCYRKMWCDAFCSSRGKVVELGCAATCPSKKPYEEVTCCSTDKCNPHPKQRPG
Sequence of Albumin (Bos taurus) (P02769 whole entry, looked up): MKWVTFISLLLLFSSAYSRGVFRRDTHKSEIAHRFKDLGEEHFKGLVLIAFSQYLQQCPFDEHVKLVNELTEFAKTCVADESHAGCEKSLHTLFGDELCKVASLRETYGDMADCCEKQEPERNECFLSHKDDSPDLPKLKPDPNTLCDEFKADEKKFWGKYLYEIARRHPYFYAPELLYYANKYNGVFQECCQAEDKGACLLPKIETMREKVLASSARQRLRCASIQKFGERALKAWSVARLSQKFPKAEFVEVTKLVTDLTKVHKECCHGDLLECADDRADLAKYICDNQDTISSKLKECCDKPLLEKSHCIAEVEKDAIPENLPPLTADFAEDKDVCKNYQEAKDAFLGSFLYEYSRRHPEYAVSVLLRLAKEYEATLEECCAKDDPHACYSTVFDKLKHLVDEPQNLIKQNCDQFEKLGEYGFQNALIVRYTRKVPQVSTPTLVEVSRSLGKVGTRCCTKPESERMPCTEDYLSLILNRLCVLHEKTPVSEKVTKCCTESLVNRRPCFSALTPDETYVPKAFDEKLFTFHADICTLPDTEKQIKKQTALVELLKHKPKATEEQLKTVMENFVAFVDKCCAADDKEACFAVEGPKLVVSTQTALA
Sequence of Torsin-1A-interacting protein 1 (Homo sapiens) (Q5JTV8 whole entry, looked up): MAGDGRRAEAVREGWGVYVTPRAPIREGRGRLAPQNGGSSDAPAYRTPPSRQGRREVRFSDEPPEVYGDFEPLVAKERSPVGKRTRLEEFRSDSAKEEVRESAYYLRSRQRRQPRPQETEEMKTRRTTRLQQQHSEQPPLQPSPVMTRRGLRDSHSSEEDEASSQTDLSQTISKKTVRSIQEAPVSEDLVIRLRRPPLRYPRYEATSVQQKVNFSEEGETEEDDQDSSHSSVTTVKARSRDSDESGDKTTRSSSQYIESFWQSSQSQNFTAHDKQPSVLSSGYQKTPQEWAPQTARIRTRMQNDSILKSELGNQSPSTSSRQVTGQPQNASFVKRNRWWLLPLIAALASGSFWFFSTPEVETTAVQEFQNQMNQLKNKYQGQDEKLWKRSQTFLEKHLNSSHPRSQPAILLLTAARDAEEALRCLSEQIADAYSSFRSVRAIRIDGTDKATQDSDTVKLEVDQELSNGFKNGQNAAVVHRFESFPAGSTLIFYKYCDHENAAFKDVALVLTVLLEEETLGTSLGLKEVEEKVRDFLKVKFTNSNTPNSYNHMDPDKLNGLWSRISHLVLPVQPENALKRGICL

For `CN1C(=O)[C@@]2(CCS(=O)(=O)c3ccccc3)N=C(c3ccc(OCCCO)cc3)O[C@H]2c2ccccc21`, the composite z-score is 1.48 in assay [1]; -0.0486 in assay [3]; 2.46 in assay [4]; -0.865 in [5]; -0.176 in [6]; -0.367 in assay [7]. Further, the composite z-score in [8] was -0.321; in [9], 1.72; in [10], 1.32; with Albumin (Bos taurus), 0.159; in assay [12], 0.058; in assay [13], -0.146. The composite z-score in assay [14] came to 0.688; in assay [15], 2.74; in [16], 0.428; in the assay on Sam68 (KHDRBS1) it was 1.28; in assay [17], 0.0089; in assay [18] it was 1.1. In [2], the z-score is -1.55. Further, the composite Z-score in assay [11] was 0.334 (inactive).
With `CC(C)c1ccc(NN2C(C(O)c3ccco3)C=CC3C(=O)N(c4ccccc4)C(=O)C32)cc1` (stereo not given), the composite z-score in [1] amounted to 0.729; in [3], 0.183; in assay [4], 2.07; in assay [5], 0.941; in assay [6] it was 0.0629; in assay [7], 0.279. The composite z-score in [8] was 1.47; in [9] it was 0.93; in assay [10] it was 2.69; with Albumin (Bos taurus), 0.488; in assay [12], 0.133; in [13], 0.124. Moreover, the composite z-score is 0.762 in assay [14]; 2.18 in [15]; 0.219 in assay [16]; 1.14 in the assay on Sam68 (KHDRBS1); -0.394 in [17]; 1.17 in assay [18]. Also, in assay [2], the z-score was found to be 3.21. Besides, the composite Z-score in assay [11] was 0.204 (inactive).
For the molecule `C=CC[C@@]1(C(=O)O)N=C(c2ccc(OCCCO)cc2)O[C@@H]1c1ccccc1`, the composite z-score in assay [1] is 1.35; in assay [3], -1.5; in [4], -0.815; in assay [5], -1.41; in assay [6], 0.499; in assay [7], 0.265. Also, the composite z-score in assay [8] was 2.02; in assay [9] it was 4.53; in assay [10], 2.51; in the assay with Albumin (Bos taurus) it was 0.771; in assay [12], -0.293; in [13] it was 0.247. The composite z-score in assay [14] is 0.527; in assay [15] it was 2.71; in assay [16] it was 0.724; with Sam68 (KHDRBS1), 0.732; in assay [17] it was -0.713; in [18], -0.587. In assay [2], this molecule returned a z-score of 0.0165. Further, in [11], the composite Z-score is 1.76 (inactive).
In the case of `CC(C)CCC[C@@H](C)[C@H]1CC[C@@]2(C)C3=C(CC[C@]12C)[C@@]1(C)CC[C@H](OC(=O)c2ccc(Br)cc2)C(C)(C)C1CC3` (stereo not given in full), the composite z-score in assay [1] is -0.298; in assay [3], 0.711; in [4] it was 0.132; in assay [5], -0.442; in assay [6] it was -0.157; in assay [7] it was -0.0977. In addition, the composite z-score in [8] is -0.18; in assay [9], 0.162; in assay [10], 0.204; in the assay with Albumin (Bos taurus), -0.0217; in assay [12], 0.173; in [13] it was -0.117. Besides, the composite z-score is 0.108 in assay [14]; -0.28 in assay [15]; 0.432 in [16]; 0.28 in the assay with Sam68 (KHDRBS1); 0.498 in assay [17]; 0.291 in [18]. The same molecule displayed a z-score in [2] of 0.132. Also, the composite Z-score in assay [11] is -0.174 (inactive).
Take `C=CC[C@@]12N=C(c3ccc(OCCCO)cc3)O[C@@H]1c1ccccc1N(CCS(=O)(=O)c1ccccc1)C2=O`: the composite z-score in assay [1] was 1.38; in [3], 0.526; in assay [4], 1.69; in assay [5], 0.727; in [6], -0.0303; in [7] it was 0.147. Besides, the composite z-score is -0.0569 in assay [8]; 0.676 in assay [9]; 0.448 in [10]; 0.873 in the assay with Albumin (Bos taurus); 0.0692 in [12]; -0.16 in assay [13]. Further, the composite z-score in [14] is 0.724; in [15], 1.78; in [16] it was 0.551; in the assay with Sam68 (KHDRBS1), 1.31; in assay [17], 0.992; in assay [18], 1.17. Besides, in [2], the z-score is -0.925. In [11], the composite Z-score is -0.32 (inactive).
In the case of `COc1ccc(C(O)C2C=CC3C(=O)N(Cc4ccccc4)C(=O)C3N2n2cnnc2)c2ccccc12` (stereo not given), the composite z-score in [1] was 1.52; in assay [3], -1.55; in assay [4], 0.0664; in assay [5] it was -0.269; in assay [6] it was -0.12; in [7] it was -0.195. In addition, the composite z-score was 0.657 in assay [8]; 1.2 in [9]; -0.438 in assay [10]; 0.626 with Albumin (Bos taurus); -0.0238 in assay [12]; -0.125 in [13]. Besides, the composite z-score in assay [14] was 0.783; in assay [15] it was 1.65; in assay [16], 0.686; with Sam68 (KHDRBS1), 1.01; in assay [17] it was -2.13; in assay [18] it was 0.388. For the same molecule, the z-score in [2] was -0.6. Further, in assay [11], the composite Z-score was 0.624 (inactive).

(Values after PubChem BioAssay.)
